This is an account of results in PubChem BioAssay (NCI).

The nature of experiment [1]: NCI Yeast Anticancer Drug Screen. Data for the rad50 strain (AID 155).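 Further: 0% = growth of vehicle-only cultures of the same strain.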 The following applies: S. cerevisiae rad50 strain growth inhibition, stronger effect = higher value. The gist of the method: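 Readout: growth inhibition relative to vehicle-treated cultures. Compound exposure was carried out in a genetically defined yeast strain deficient in DNA damage repair.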
Experiment [2] can be described thus: NCI Yeast Anticancer Drug Screen. Data for the mec2-1 strain (AID 157). The following applies: S. cerevisiae mec2-1 strain, stronger effect = higher value. A digest of the protocol: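 Yeast mec2-1 mutant treated with compound. Readout: growth inhibition vs vehicle controls.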
Experiment [3] in a line: NCI Yeast Anticancer Drug Screen. Data for the sgs1 mgt1 strain (AID 161).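 Further: 0% = growth of cultures given vehicle only.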 The following applies: S. cerevisiae sgs1 mgt1 strain, stronger effect = higher value. The gist of the method:
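Test agents were incubated with a DNA-repair-mutant yeast strain. Growth was then read and compared against vehicle-treated controls.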

Experiment [4] is described as follows: NCI Yeast Anticancer Drug Screen. Data for the cln2 rad14 strain (AID 165).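 Further: 0% = growth equal to vehicle treated cultures.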 The following applies: S. cerevisiae cln2 rad14 strain, stronger effect = higher value. The gist of the method:
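cln2 rad14 yeast strain; compound exposure; growth inhibition read vs vehicle controls.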

Experiment [5] can be described thus: NCI Yeast Anticancer Drug Screen. Data for the bub3 strain (AID 167). The following applies: S. cerevisiae bub3 mutant strain, stronger effect = higher value. The gist of the method:
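Readout: yeast growth inhibition, expressed relative to vehicle-only wells. The test organism is a mutant strain from a panel with lesions in DNA repair or checkpoint genes.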

A short description of experiment [6]: NCI Yeast Anticancer Drug Screen. Data for the mlh1 rad18 strain (AID 175). The following applies: S. cerevisiae mlh1 rad18 strain growth inhibition, stronger effect = higher value. The gist of the method: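 Yeast w/ defined DNA-repair lesions; compound exposure; growth vs vehicle controls → % inhibition.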
Setting [7] is: at 5.0 µM (retest, dose inferred, filed as 0.5).
[8] abbreviates: at 50.0 µM (retest, dose inferred, filed as 5.0).

Each structure is given as a SMILES string. The panel holds about 79,000 compounds, 15% with a hit somewhere; the sample as a whole holds those more often. Values without a mark were called inactive. Activity calls are given as the source filed them. No stated cut-off is given here; in the data, active means growth inhibition above about 70%; inactive means the rest.

`Nc1ccccc1O`: the growth inhibition in experiment [1] (setting [7]) is 26%; in experiment [1] (setting [8]), 58%; in experiment [1] (at 50.0 µM), 55.8%; in experiment [2] (setting [7]), 17%; in experiment [2] (setting [8]) it was 37%; in experiment [2] (at 50.0 µM) it was 35%. Moreover, the growth inhibition in experiment [3] (setting [7]) is 17%; in experiment [3] (setting [8]), 40%; in experiment [3] (at 50.0 µM), 51.1%; in experiment [4] (setting [7]) it was 15%; in experiment [4] (setting [8]) it was 30%; in experiment [4] (at 50.0 µM), 8.3%. The growth inhibition in experiment [5] (setting [7]) was 54%; in experiment [5] (setting [8]), 77% (active); in experiment [5] (at 50.0 µM) it was 71% (active); in experiment [6] (setting [7]), 45%; in experiment [6] (setting [8]), 77% (active); in experiment [6] (at 50.0 µM), 73.2% (active).

Regarding `CSc1nnc(CCC(=O)Nc2c(C)cccc2C(C)(C)C)o1`, the growth inhibition in experiment [1] (setting [7]) was -5%; in experiment [1] (setting [8]), 1%; in experiment [1] (at 50.0 µM), -2.5%; in experiment [2] (setting [7]), 1%; in experiment [2] (setting [8]) it was 4%; in experiment [2] (at 50.0 µM) it was 27.8%. For the same compound, the growth inhibition is -14% in experiment [3] (setting [7]); 25% in experiment [3] (setting [8]); 10.9% in experiment [3] (at 50.0 µM); 4% in experiment [4] (setting [7]); 7% in experiment [4] (setting [8]); 49.6% in experiment [4] (at 50.0 µM). The growth inhibition in experiment [5] (setting [7]) is 7%; in experiment [5] (setting [8]), 7%; in experiment [5] (at 50.0 µM), 0.65%; in experiment [6] (setting [7]), -9%; in experiment [6] (setting [8]), -3%; in experiment [6] (at 50.0 µM) it was 1.65%.

Take `O=[N+]([O-])C(=C(Nc1ccccc1)Nc1ccccc1)/C(Cl)=C(\Cl)Br`: the growth inhibition in experiment [1] (setting [7]) was -7%; in experiment [1] (setting [8]) it was 99% (active); in experiment [1] (at 50.0 µM), 98.7% (active); in experiment [2] (setting [7]), 11%; in experiment [2] (setting [8]), 99% (active); in experiment [2] (at 50.0 µM) it was 99.5% (active). The growth inhibition in experiment [3] (setting [7]) is 6%; in experiment [3] (setting [8]), 99% (active); in experiment [3] (at 50.0 µM) it was 99.3% (active); in experiment [4] (setting [7]), 22%; in experiment [4] (setting [8]), 99% (active); in experiment [4] (at 50.0 µM), 99.3% (active). For the same compound, the growth inhibition in experiment [5] (setting [7]) was -11%; in experiment [5] (setting [8]) it was 99% (active); in experiment [5] (at 50.0 µM) it was 99.2% (active); in experiment [6] (setting [7]) it was 32%; in experiment [6] (setting [8]), 99% (active); in experiment [6] (at 50.0 µM) it was 99.2% (active).

In the case of `NC(N)=NC(N)=Nc1ccc(-c2ccccc2)cc1`, the growth inhibition in experiment [1] (setting [7]) is -17%; in experiment [1] (setting [8]), 96% (active); in experiment [1] (at 50.0 µM) it was -11.6%; in experiment [2] (setting [7]), 1%; in experiment [2] (setting [8]), 96% (active); in experiment [2] (at 50.0 µM) it was 14.6%. Besides, the growth inhibition in experiment [3] (setting [7]) was 2%; in experiment [3] (setting [8]) it was 97% (active); in experiment [3] (at 50.0 µM), 2.45%; in experiment [4] (setting [7]), -8%; in experiment [4] (setting [8]), 93% (active); in experiment [4] (at 50.0 µM), 7.8%. Also, the growth inhibition in experiment [5] (setting [7]) was -1%; in experiment [5] (setting [8]), 97% (active); in experiment [5] (at 50.0 µM) it was 76.5% (active); in experiment [6] (setting [7]), 4%; in experiment [6] (setting [8]) it was 96% (active); in experiment [6] (at 50.0 µM) it was 32.4%.

Regarding `Cn1c2c(c3ccccc31)CCN(CCN1CCN(c3cccc(Cl)c3)CC1)C2=O`, the growth inhibition was 34% in experiment [1] (setting [7]); 34% in experiment [1] (setting [8]); 88.8% (active) in experiment [1] (at 50.0 µM); 7% in experiment [2] (setting [7]); 7% in experiment [2] (setting [8]); 85.1% (active) in experiment [2] (at 50.0 µM). Also, the growth inhibition in experiment [3] (setting [7]) was 1%; in experiment [3] (setting [8]), 1%; in experiment [3] (at 50.0 µM), 87.8% (active); in experiment [4] (setting [7]), 15%; in experiment [4] (setting [8]), 15%; in experiment [4] (at 50.0 µM) it was 91.3% (active). For the same compound, the growth inhibition in experiment [5] (setting [7]) is -17%; in experiment [5] (setting [8]), -17%; in experiment [5] (at 50.0 µM), 87.8% (active); in experiment [6] (setting [7]) it was 10%; in experiment [6] (setting [8]), 10%; in experiment [6] (at 50.0 µM), 80.6% (active).

As for `CN(C)c1ccc(/C=N/N=C(/C#N)[S][Sn]([S]/C(C#N)=N/N=C/c2ccc(N(C)C)cc2)([c]2ccccc2)[c]2ccccc2)cc1`, the growth inhibition in experiment [1] (setting [7]) is 7%; in experiment [1] (setting [8]) it was 95% (active); in experiment [1] (at 50.0 µM), 98.3% (active); in experiment [2] (setting [7]), 1%; in experiment [2] (setting [8]), 96% (active); in experiment [2] (at 50.0 µM), 96.5% (active). In addition, the growth inhibition was 10% in experiment [3] (setting [7]); 92% (active) in experiment [3] (setting [8]); 97.7% (active) in experiment [3] (at 50.0 µM); 0% in experiment [4] (setting [7]); 89% (active) in experiment [4] (setting [8]); 95.9% (active) in experiment [4] (at 50.0 µM). For the same compound, the growth inhibition in experiment [5] (setting [7]) was -19%; in experiment [5] (setting [8]), 98% (active); in experiment [5] (at 50.0 µM) it was 95.7% (active); in experiment [6] (setting [7]) it was 5%; in experiment [6] (setting [8]) it was 96% (active); in experiment [6] (at 50.0 µM), 97.4% (active).

Turning to `C1=C(C2=CCCc3ccccc32)c2ccccc2CC1`, the growth inhibition was -1% in experiment [1] (setting [7]); 36% in experiment [1] (setting [8]); 30.4% in experiment [1] (at 50.0 µM); -5% in experiment [2] (setting [7]); 27% in experiment [2] (setting [8]); 34.5% in experiment [2] (at 50.0 µM). In addition, the growth inhibition in experiment [3] (setting [7]) is -3%; in experiment [3] (setting [8]), 50%; in experiment [3] (at 50.0 µM), 31.9%; in experiment [4] (setting [7]) it was -4%; in experiment [4] (setting [8]), 59%; in experiment [4] (at 50.0 µM), -45.8%. The growth inhibition was -2% in experiment [5] (setting [7]); 34% in experiment [5] (setting [8]); 5.5% in experiment [5] (at 50.0 µM); -1% in experiment [6] (setting [7]); 43% in experiment [6] (setting [8]); 74.9% (active) in experiment [6] (at 50.0 µM).

In the case of `O=C1c2ccccc2-c2ccc(N3C(=O)C4CCCCC4C3=O)cc21` (configuration not stated), the growth inhibition was -5% in experiment [1] (setting [7]); 95% (active) in experiment [1] (setting [8]); -31.3% in experiment [1] (at 50.0 µM); -4% in experiment [2] (setting [7]); 96% (active) in experiment [2] (setting [8]); 5.4% in experiment [2] (at 50.0 µM). The growth inhibition was -4% in experiment [3] (setting [7]); 96% (active) in experiment [3] (setting [8]); -9.15% in experiment [3] (at 50.0 µM); -8% in experiment [4] (setting [7]); 95% (active) in experiment [4] (setting [8]); -36.8% in experiment [4] (at 50.0 µM). The growth inhibition in experiment [5] (setting [7]) is 41%; in experiment [5] (setting [8]), 95% (active); in experiment [5] (at 50.0 µM) it was 74.9% (active); in experiment [6] (setting [7]), -4%; in experiment [6] (setting [8]), 94% (active); in experiment [6] (at 50.0 µM), -26.2%.

For `CCCCCCCCNc1nc(Cl)nc2c1cnn2C`, the growth inhibition in experiment [1] (setting [7]) was 2%; in experiment [1] (setting [8]), 40%; in experiment [1] (at 50.0 µM), 0.3%; in experiment [2] (setting [7]), -1%; in experiment [2] (setting [8]) it was 59%; in experiment [2] (at 50.0 µM) it was -17.9%. The growth inhibition was 3% in experiment [3] (setting [7]); 68% in experiment [3] (setting [8]); 24.2% in experiment [3] (at 50.0 µM); -4% in experiment [4] (setting [7]); 62% in experiment [4] (setting [8]); -10.6% in experiment [4] (at 50.0 µM). In addition, the growth inhibition is -5% in experiment [5] (setting [7]); 80% (active) in experiment [5] (setting [8]); 42.4% in experiment [5] (at 50.0 µM); 12% in experiment [6] (setting [7]); 84% (active) in experiment [6] (setting [8]); 45.5% in experiment [6] (at 50.0 µM).
